# Experimental data taken from ChEMBL document CHEMBL2218924, “A broad activity screen in support of a chemogenomic map for kinase signalling research and drug discovery” (Biochem J, 2013).
# What was measured:
# [1] = molecular target: T1, Ephrin type-B receptor 1 (Homo sapiens) (UniProt P54762); settings: at 10 µM
# T1 sequence (whole entry): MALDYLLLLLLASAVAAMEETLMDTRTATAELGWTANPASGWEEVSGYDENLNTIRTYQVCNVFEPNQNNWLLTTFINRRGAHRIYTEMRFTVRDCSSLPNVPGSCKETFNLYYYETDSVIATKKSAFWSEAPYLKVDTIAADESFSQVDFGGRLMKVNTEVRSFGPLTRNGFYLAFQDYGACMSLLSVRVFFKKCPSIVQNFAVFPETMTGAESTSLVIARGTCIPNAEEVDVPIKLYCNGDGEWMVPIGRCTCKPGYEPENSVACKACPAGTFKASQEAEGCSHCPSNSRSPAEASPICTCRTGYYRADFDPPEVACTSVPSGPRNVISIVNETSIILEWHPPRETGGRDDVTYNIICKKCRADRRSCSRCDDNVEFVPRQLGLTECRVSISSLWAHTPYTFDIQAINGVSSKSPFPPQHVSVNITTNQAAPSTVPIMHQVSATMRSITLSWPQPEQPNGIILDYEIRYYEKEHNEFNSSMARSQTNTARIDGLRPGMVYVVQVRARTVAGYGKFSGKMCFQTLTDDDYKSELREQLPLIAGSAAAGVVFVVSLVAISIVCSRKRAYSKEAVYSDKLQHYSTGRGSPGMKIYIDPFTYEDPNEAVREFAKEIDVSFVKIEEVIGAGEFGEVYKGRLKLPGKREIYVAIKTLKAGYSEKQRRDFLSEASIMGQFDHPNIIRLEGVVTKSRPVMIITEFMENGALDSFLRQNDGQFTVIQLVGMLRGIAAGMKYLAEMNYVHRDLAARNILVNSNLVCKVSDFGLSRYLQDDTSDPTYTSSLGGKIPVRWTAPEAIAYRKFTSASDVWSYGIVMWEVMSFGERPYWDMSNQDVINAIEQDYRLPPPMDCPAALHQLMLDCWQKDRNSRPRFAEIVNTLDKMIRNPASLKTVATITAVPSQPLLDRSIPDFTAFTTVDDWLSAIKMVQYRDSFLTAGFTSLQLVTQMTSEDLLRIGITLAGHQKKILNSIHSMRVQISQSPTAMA
# [2] = molecular target: T2, Ephrin type-B receptor 2 (Homo sapiens) (UniProt P29323); settings: at 1 µM
# T2 sequence (whole entry): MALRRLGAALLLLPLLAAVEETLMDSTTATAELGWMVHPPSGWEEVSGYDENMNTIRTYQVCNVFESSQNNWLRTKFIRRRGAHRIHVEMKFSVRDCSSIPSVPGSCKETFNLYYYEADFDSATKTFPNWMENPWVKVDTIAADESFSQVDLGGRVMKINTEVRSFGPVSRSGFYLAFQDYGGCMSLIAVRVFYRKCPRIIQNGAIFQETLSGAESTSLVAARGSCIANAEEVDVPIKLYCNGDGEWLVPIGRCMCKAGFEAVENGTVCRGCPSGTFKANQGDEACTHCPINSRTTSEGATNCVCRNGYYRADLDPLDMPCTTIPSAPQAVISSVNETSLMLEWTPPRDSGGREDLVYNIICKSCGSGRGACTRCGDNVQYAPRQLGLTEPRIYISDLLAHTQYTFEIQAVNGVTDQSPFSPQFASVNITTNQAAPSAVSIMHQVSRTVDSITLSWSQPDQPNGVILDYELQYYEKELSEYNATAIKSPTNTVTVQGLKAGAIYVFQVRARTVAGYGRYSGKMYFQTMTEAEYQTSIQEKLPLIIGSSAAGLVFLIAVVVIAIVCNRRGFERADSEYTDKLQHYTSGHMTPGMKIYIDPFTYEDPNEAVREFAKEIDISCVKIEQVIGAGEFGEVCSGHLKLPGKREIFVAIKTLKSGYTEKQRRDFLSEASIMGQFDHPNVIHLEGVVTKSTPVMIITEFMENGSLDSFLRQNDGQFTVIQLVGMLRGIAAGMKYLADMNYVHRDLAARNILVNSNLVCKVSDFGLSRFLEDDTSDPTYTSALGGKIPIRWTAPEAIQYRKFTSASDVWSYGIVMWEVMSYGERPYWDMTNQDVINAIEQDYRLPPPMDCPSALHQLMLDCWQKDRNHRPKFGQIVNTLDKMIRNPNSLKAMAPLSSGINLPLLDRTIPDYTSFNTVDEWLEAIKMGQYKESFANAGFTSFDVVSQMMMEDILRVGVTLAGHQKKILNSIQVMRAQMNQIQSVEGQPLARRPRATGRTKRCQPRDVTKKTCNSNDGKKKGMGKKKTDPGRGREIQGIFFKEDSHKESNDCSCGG
# [3] = molecular target: T2, Ephrin type-B receptor 2 (Homo sapiens); settings: at 10 µM
# [4] = molecular target: T3, Ephrin type-B receptor 3 (Homo sapiens) (UniProt P54753); settings: at 1 µM
# T3 sequence (whole entry): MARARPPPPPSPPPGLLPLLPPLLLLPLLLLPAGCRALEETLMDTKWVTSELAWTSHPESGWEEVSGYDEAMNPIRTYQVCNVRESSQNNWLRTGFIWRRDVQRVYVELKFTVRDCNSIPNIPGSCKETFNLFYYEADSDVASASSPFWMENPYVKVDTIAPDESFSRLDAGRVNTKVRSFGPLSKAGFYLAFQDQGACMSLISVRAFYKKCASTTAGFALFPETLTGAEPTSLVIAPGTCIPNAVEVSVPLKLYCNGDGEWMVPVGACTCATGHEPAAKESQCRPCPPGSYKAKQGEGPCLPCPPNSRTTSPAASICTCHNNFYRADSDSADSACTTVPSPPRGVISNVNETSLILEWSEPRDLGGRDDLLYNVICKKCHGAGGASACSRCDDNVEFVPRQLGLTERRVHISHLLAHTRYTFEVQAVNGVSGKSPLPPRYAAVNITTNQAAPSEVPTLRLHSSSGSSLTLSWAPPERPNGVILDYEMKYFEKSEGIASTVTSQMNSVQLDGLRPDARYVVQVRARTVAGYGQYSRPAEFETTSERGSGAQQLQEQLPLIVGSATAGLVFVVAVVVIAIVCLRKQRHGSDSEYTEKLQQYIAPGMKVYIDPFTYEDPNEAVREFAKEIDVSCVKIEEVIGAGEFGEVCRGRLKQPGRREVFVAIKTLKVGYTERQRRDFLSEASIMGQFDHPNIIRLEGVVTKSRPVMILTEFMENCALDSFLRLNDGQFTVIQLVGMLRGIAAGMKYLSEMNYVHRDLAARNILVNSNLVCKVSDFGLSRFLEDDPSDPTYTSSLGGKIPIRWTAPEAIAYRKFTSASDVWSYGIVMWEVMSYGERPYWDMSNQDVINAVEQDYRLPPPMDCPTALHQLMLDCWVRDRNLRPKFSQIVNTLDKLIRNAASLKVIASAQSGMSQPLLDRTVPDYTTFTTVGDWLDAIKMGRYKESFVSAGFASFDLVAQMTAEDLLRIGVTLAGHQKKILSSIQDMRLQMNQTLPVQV
# [5] = molecular target: T3, Ephrin type-B receptor 3 (Homo sapiens); settings: at 10 µM
# [6] = molecular target: T4, Ephrin type-B receptor 4 (Homo sapiens) (UniProt P54760); settings: at 1 µM
# T4 sequence (whole entry): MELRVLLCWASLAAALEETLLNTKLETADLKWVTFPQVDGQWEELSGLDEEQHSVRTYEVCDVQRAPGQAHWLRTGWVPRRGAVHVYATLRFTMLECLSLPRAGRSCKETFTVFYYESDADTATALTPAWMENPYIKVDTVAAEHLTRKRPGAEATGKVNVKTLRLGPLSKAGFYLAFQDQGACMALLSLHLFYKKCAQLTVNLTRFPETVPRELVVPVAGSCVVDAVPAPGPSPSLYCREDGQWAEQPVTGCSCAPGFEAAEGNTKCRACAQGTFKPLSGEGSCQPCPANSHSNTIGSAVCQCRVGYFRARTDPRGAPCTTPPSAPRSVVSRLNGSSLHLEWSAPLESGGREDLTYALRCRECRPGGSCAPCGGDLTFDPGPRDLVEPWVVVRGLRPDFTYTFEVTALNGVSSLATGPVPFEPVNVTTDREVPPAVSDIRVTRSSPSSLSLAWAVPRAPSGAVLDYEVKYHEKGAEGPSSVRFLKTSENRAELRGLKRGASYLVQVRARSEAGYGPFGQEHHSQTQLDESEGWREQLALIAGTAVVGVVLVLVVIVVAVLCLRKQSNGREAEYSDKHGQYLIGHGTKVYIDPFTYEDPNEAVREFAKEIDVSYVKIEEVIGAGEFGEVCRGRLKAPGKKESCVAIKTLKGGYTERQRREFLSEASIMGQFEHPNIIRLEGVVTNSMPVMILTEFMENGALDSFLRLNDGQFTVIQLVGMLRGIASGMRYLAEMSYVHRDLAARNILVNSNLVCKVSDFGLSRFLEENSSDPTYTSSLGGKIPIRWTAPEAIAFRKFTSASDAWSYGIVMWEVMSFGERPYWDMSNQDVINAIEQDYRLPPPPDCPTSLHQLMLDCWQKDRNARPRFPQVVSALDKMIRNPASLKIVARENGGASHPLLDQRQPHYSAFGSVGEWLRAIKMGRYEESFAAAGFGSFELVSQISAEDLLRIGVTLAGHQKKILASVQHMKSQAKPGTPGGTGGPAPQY
# [7] = molecular target: T4, Ephrin type-B receptor 4 (Homo sapiens); settings: at 10 µM
# [8] = molecular target: Receptor tyrosine-protein kinase erbB-4 (Homo sapiens) (UniProt Q15303); settings: at 1 µM
# Chain of Receptor tyrosine-protein kinase erbB-4 (Homo sapiens) (Q15303 whole entry): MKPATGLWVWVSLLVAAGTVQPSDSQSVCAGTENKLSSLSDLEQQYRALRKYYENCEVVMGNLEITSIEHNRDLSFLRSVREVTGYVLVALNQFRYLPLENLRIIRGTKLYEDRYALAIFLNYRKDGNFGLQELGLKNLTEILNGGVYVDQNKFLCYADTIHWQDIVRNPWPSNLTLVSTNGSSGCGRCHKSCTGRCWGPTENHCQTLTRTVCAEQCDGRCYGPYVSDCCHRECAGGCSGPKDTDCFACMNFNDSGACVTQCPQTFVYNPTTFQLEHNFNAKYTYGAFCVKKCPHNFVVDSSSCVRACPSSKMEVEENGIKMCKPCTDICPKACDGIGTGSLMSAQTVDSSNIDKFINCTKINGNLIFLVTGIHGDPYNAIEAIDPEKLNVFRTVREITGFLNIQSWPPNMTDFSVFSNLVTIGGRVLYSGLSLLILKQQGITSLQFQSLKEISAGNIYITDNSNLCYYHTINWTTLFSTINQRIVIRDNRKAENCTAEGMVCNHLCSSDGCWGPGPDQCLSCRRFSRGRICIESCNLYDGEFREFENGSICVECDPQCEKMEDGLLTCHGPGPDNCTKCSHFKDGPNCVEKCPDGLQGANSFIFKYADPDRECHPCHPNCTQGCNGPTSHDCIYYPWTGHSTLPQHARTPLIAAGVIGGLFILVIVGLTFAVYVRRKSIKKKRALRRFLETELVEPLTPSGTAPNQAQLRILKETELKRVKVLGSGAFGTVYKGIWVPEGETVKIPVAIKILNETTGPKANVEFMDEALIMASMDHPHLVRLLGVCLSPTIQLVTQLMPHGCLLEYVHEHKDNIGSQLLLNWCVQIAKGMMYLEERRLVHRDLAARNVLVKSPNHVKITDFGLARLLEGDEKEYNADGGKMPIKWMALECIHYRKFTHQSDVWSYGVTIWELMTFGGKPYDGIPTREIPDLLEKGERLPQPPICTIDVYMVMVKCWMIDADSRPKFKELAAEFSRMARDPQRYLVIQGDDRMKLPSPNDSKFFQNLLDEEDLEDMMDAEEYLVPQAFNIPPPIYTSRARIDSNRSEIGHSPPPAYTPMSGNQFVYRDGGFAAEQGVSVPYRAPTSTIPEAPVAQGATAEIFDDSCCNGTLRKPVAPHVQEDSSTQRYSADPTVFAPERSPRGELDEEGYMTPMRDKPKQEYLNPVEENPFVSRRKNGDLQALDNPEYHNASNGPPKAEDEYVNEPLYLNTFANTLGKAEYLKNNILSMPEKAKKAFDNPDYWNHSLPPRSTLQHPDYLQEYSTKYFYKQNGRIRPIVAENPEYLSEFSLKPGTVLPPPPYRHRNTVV
# [9] = molecular target: Receptor tyrosine-protein kinase erbB-4 (Homo sapiens) (UniProt Q15303); settings: at 10 µM
# [10] = molecular target: Focal adhesion kinase 1 (Homo sapiens) (UniProt Q05397); settings: at 1 µM
# Chain of Focal adhesion kinase 1 (Homo sapiens) (Q05397 2-1052 limits assumed): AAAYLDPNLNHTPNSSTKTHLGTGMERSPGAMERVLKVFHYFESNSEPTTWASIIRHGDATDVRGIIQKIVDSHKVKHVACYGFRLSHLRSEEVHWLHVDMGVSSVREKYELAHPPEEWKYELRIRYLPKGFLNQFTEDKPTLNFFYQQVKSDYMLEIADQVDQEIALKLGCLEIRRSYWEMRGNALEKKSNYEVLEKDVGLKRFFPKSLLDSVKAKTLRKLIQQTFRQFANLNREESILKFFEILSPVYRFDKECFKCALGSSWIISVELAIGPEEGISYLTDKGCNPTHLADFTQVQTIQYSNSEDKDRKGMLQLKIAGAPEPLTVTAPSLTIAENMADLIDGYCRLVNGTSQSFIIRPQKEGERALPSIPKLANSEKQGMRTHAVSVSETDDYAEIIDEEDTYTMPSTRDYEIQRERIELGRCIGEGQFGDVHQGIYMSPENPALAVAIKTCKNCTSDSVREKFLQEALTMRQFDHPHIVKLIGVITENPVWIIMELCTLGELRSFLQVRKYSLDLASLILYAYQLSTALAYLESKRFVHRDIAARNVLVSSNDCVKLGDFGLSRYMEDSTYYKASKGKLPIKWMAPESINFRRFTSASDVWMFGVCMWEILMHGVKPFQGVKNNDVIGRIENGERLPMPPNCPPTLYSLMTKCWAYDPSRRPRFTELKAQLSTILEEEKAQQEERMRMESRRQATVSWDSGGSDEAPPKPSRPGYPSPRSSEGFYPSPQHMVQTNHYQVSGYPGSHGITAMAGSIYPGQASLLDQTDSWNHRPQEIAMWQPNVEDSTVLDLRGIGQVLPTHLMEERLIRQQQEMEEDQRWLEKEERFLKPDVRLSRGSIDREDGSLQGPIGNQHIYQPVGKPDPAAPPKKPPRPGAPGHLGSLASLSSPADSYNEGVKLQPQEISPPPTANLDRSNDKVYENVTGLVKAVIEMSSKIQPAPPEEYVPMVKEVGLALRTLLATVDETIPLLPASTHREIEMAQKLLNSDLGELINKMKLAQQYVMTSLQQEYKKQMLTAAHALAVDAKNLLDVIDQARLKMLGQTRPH
structure (smiles),measurement,setting,value
O=C1c2ccccc2-[n+]2ccc3c([nH]c4ccccc43)c21,residual activity,[1],85%
same,residual activity,[2],114%
same,residual activity,[3],116%
same,residual activity,[4],100% (inactive)
same,residual activity,[5],96%
same,residual activity,[6],92%
same,residual activity,[7],84%
same,residual activity,[8],69%
same,residual activity,[9],67%
same,residual activity,[10],95%
